We go through five compounds from PubChem BioAssay (NCATS).

Each structure is given as a SMILES string. Values without a mark were called inactive. Inconclusive results are not listed. Activity calls are given as the source filed them. Unless noted, calls come from the whole dose curve; as a rule, active = well fitted curve in the direction sought with a large enough effect; inconclusive = small, poorly fitted or top-dose-only effect, or another doubt; inactive = no such curve, though single readings can be large; an effect the other way counts as inactive or inconclusive.

The target in assay [1] is Cytochrome P450 1A2 (Homo sapiens) (UniProt P05177). As to the kind of experiment: p450-cyp1a2 (AID 410; calls by dose curve; note: potency is the fitted concentration of half-maximal effect;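 for activity change, negative = inhibition: -100% = full effect of reference inhibitor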). The method, boiled down: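 Inhibition was calculated relative to 57 uM furafylline (full inhibition). The reaction used human CYP1A2 at 20nM with Luciferin-ME at its Km, 100uM, driven by an NADPH-regenerating system for 60 min at room temperature.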
The target in assay [2] is Glucocorticoid receptor (Homo sapiens) (UniProt P04150). As to the kind of experiment: GR-GFP Redistribution (AID 450;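 active = compounds whose dose series gives a full or clear partial fitted curve of increased nuclear translocation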; note: potency is the fitted concentration of half-maximal effect). Particulars: U2OS GR-GFP nuclear translocation, laser cytometry, 2 h.
For assay [3] the target is unchanged. As to the kind of experiment: GR-EFC Redistribution (AID 451; calls by dose curve; note: potency is the fitted concentration of half-maximal effect). Particulars: CHO-K1 GR-EFC translocation, beta-gal luminescence, 2 h. The method, boiled down:
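Translocation of GR-ED fusion to nuclear EA restores b-gal, read by luminescence after 1 h room-temperature detection. Engineered CHO-K1 biosensor cells, 1,000/well, exposed 2 h at 37 C to titrations up to 46 uM final.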

The target in assay [4] is Mitogen-activated protein kinase 10 (Mus musculus) (UniProt Q61831). The assay is described as follows: JNK3 AlphaScreen Assay (AID 530; active = well fitted curve in either direction with a large enough effect, not every such curve was filed as active;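 note: kinase came from lysate of stimulated human HepG2 cells; signal reports phosphorylation of biotinylated GST-cJun 1-79 at Ser73 with 10 µM ATP; % is set by controls: 0 for no effect and ±100 for the full control effect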). The method in brief: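 Room-temperature AlphaScreen kinase assay; pre-activated HepG2 lysate as JNK3 source, biotin-GST-cJun(1-79) substrate, 10 uM ATP, compound 15 min preincubation.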
In general terms: Alpha assays give light when donor and acceptor beads are brought close together.

Assay [5] deals with 3',5'-cyclic-AMP phosphodiesterase 4B (Homo sapiens) (UniProt Q07343). The assay is described as follows: qHTS Assay for Inhibitors of PDE-IV (AID 607; active = well fitted activation curve with a large enough effect in the main read-out, with a control signal flat, not every such curve was filed as active; note: % of control where 0% means no effect). The method in brief: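 ACTOne HEK293 cells carry a modified cAMP-gated CNG channel and express endogenous PDE4; plated 1000 cells/well, compounds up to 22.9 uM final. Membrane-potential dye fluorescence (ex 535/em 590) was read; parental cells received 10 uM forskolin + 100 uM RO 20-1724.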
In general terms: In qHTS, concentration-response curves come from the screen itself.

In assay [6] the target is Ubiquitin carboxyl-terminal hydrolase 1 (Homo sapiens) (UniProt O94782). The assay is described as follows: Inhibitors of USP1/UAF1: Pilot qHTS (AID 504865).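 Note: rhodamine fluorescence freed from ubiquitin-rhodamine substrate followed over time; top concentration of the series differs between compounds; % is set by controls: 0 for no effect and ±100 for the full control effect; nearly all actives have a fitted effect of over 35% in size.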 The method, boiled down: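 Enzyme-free wells gave the negative control, while test wells held 1nM USP1/UAF1 preincubated with compound for 15 min at room temperature. Ub-Rho at 150nM final started the reaction, and fluorescence at 480/540 nm was recorded kinetically.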

Assay [7] has as its target DNA dC->dU-editing enzyme APOBEC-3G (Homo sapiens) (UniProt Q9HC16). The assay is described as follows: qHTS for inhibitors of Vif-A3G interactions: Validation (AID 588379). Note: 0% is about no effect. The method in brief: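 HeLa cells stably expressing Vif and A3G-eYFP, 700 cells/well, incubated overnight at 37 deg C, then exposed to compound overnight at 37 deg C. Inhibition of Vif-mediated degradation read as increased yellow fluorescence (Ex 488/Em 500-530) by laser-scanning cytometry.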

The subject of assay [8] is Zika virus NS2B-NS3 protease. The assay is described as follows: Primary screen GU AMC qHTS for Zika virus inhibitors (AID 1347154).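 Note: 0% = no-inhibitor control and -100% = no-enzyme control; nearly all actives have a fitted effect of over 70% in size.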 The method in brief: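 Fluorogenic AMC-substrate cleavage by noncovalent NS2B-NS3 protease complex (25 nM, pH 8.0 Tris buffer with Tween 20) followed for 15 minutes at room temperature (~20% conversion). Percent inhibition from ex340/em450 signal change, fitted by 4-parameter Hill equation.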

For assay [9], the target named is Rap guanine nucleotide exchange factor 3 (Homo sapiens) (UniProt O95398). As to the kind of experiment: Confirmatory qHTS for antagonist of cAMP-regulated guanine nucleotide exchange factor 3 (EPAC1) (AID 1645880).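 Note: plate controls were DMSO only for no effect and full effect of the ATA control for full effect; nearly all actives have a fitted effect of over 55% in size.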 The method, boiled down: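 Nucleotide exchange uses 100 nM EPAC1, 250 nM RAP1B-BODIPY-GDP and 50 uM GDP, with compounds in a concentration-titration series. After 5 min at room temperature, fluorescence (480 nm ex/540 nm em) is read every 5 min for 30 min. Data are normalized to control ATA and DMSO.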

Assay [10] has the same target. As to the kind of experiment: Confirmatory qHTS for agonist of cAMP-regulated guanine nucleotide exchange factor 3 (EPAC1) (AID 1645881).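 Note: EPAC1 catalysed release of BODIPY-GDP from Rap1B seen as fluorescence loss; nearly all actives have a fitted effect of over 75% in size.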
In assay [11] the target is Rap guanine nucleotide exchange factor 4 (Homo sapiens) (UniProt Q8WZA2). The assay is described as follows: Confirmatory qHTS for agonist of cAMP-regulated guanine nucleotide exchange factor 4 (EPAC2) (AID 1645884).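 Note: nucleotide exchange releases bodipy-GDP from Rap1 and this lowers its fluorescence; % is set by controls: 0 for no effect and ±100 for the full control effect; nearly all actives have a fitted effect of over 65% in size.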
For assay [12] the target is unchanged. The assay is described as follows: Confirmatory qHTS for antagonist of cAMP-regulated guanine nucleotide exchange factor 4 (EPAC2) (AID 1645885). Note: potency is the fitted concentration of half-maximal effect; nearly all actives have a fitted effect of over 25% in size.
Assay [13] has as its target Cytochrome P450 3A4 (Homo sapiens) (UniProt P08684). The assay is described as follows: qHTS Assay for Inhibitors and Substrates of Cytochrome P450 3A4 (AID 884). Note: potency is the fitted concentration of half-maximal effect; nearly all actives have a fitted effect of over 50% in size. The method in brief: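 20 nM human CYP3A4 with 25 uM Luciferin-PPXE (at KM) in 200 mM KPO4, preincubated 10 min with compound; NADPH regeneration started a 60 min RT reaction. Luciferin detected by luminescence, normalized to 57 uM ketoconazole as full inhibition.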

For assay [14] the target is unchanged. As to the kind of experiment: qHTS Assay for Activators of Cytochrome P450 3A4 (AID 885). Note: nearly all actives have a fitted effect of over 65% in size. The method in brief: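 20nM CYP3A4 + 25uM Luciferin-PPXE (=KM), 200mM KPO4; cpd 10 min RT; NADPH regen, 60 min RT; stop w/ detection buffer, 20 min; luminescence. Normalized to 57 uM ketoconazole.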
Assay [15] has as its target Cytochrome P450 2D6 (Homo sapiens) (UniProt P10635). As to the kind of experiment: qHTS Assay for Inhibitors and Substrates of Cytochrome P450 2D6 (AID 891). Note: nearly all actives have a fitted effect of over 60% in size. Note: potency is the fitted concentration of half-maximal effect. The method in brief:
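Human CYP2D6 (5 nM) with 30 uM Luciferin-ME EGE (at Km) in 100 mM KPO4, compound preincubated 10 min, then NADPH regeneration system for 60 min at room temperature. Luciferin read by luminescence; normalized to 1.43 uM quinidine.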

In assay [16] the target is Cytochrome P450 2C9 (Homo sapiens) (UniProt P11712). As to the kind of experiment: qHTS Assay for Inhibitors and Substrates of Cytochrome P450 2C9 (AID 883). Note: potency is the fitted concentration of half-maximal effect; nearly all actives have a fitted effect of over 60% in size. The method, boiled down:
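Inhibition of CYP2C9 is scored as loss of luminescence, with 57uM sulphaphenazole defining 100% inhibition. Substrate Luciferin-H is used at 100uM, equal to its KM; enzyme at 10nM in 25mM KPO4, 60 min at 37C with NADPH regeneration.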

Assay [17] in a line: AP1 Signaling Pathway (AID 357; active = well fitted curve in either direction with a large enough effect, not every such curve was filed as active; note: % is set by controls: 0 for no effect and ±100 for the full control effect). Particulars: ME-180 (cervical carcinoma) AP-1-bla reporter, EGF-induced, beta-lactamase ratio, 5 h; at 38 µM (top of the series). The method, boiled down:
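AP-1-bla ME-180 cells with beta-lactamase reporter under AP-1 response element, stimulated with EC50 EGF; compounds titrated, 5 hours at 37 degrees Celsius. CCF4 read at 460/530 nm ratio; positive and negative modulators judged by AC50.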

Assay [18] can be described thus: NFAT Signaling Pathway (AID 444; active = well fitted curve in either direction with a large enough effect, not every such curve was filed as active;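 note: carbachol stimulus at about its EC50 of 1 µM final; % is set by controls: 0 for no effect and ±100 for the full control effect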). To be noted: Jurkat NFAT-bla M1, carbachol, beta-lactamase ratio, 5 h; at 38 µM (top of the series). The method, boiled down: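 Read-out: CCF4 FRET ratio (460 nm/530 nm) after 1 h RT dye loading, used for %activity and AC50 from titration series. Cells: Jurkat NFAT-β-lactamase/M1 line, treated with compound plus 1 uM carbachol for 5 h, 37 °C.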

For assay [19], the target named is Guanine nucleotide-binding protein G(i) subunit alpha-1 (Homo sapiens) (UniProt P63096). The assay is described as follows: qHTS Assay for Inhibitors of RGS12 GoLoco Motif Activity (Green Fluorophore) (AID 879).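 Note: 0% = labeled peptide with Gαi1 and full inhibition = labeled peptide alone without protein; negative values mean loss of peptide binding seen as reduced polarization.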 The method, boiled down: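 Fluorescence polarization assay: 50 nM Gαi1 with 10 nM FITC-labeled RGS12 GoLoco peptide in 10 mM Tris pH 7.5, 150 mM NaCl, 0.1 mM GDP, 0.05% NP40, 10 min at room temperature with compound.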

Assay [20] in a line: qHTS Assay for Identification of Small Molecule Agonists for Thrombopoietin (TPO) Signaling Pathway (AID 917). Note: % is set by controls: 0 for no effect and ±100 for the full control effect. The method in brief:
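IL-3-dependent murine pro-B Ba/F3 cells, stably transfected with human TPO receptor and GpIIb-promoter luciferase, are incubated 24 hrs at 37 C with test compound and 26 pM TPO; luciferase signal is read after 10 min at room temperature.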

Assay [21] concerns the target Muscarinic acetylcholine receptor M1 (Rattus norvegicus) (UniProt P08482). As to the kind of experiment: qHTS Assay for Antagonists of Acetylcholine Muscarinic M1 Receptor: Kinetic Measurement of Intracellular Calcium Response (AID 943).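 Note: Fluo-4 calcium signal as peak divided by basal fluorescence over 4 min; nearly all actives have a fitted effect of over 75% in size.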 The method, boiled down:
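Intracellular calcium flux, recorded with Fluo-4 in a kinetic plate reader, served as signal; the response to carbachol at EC80 (100 nM final) was taken as maximal over minimal fluorescence after a 10 min compound pre-incubation in rat M1-CHO cells.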

The target in assay [22] is Pyruvate kinase (Leishmania mexicana) (UniProt Q27686). The assay is described as follows: qHTS Validation Assay for Inhibitors of Leishmania Mexicana Pyruvate Kinase (AID 945).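 Note: 0% = DMSO only neutral control wells.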 The method in brief:
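qHTS eight-point titrations against 0.2 nM LmPYK (E451W) in imidazole buffer pH 7.2 with 0.5 mM PEP, 0.1 mM ADP; 1 h, room temperature. Readout: PKLight luminescence, normalized to neutral DMSO wells.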

Assay [23] has as its target Alpha-galactosidase A (Homo sapiens) (UniProt P06280). The assay is described as follows: Counterscreen for Glucocerebrosidase Inhibitors: qHTS Assay for Human alpha-Galactosidase at pH 4.5 (AID 992). Note: 0% is about no effect. The method in brief: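 Enzyme at 2 nM final was combined with compound (0.7 nM to 77 uM) and 80 uM 4-methylumbelliferyl alpha-D-galactopyranoside in 50 mM citric acid, 0.005% Tween-20, pH 4.5. After 20 min at room temperature, fluorescence was read (Ex 365/Em 440 nm); AC50 came from Hill fits.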

Assay [24] deals with alpha-glucosidase (Oryza sativa, rice) (UniProt Q653V4). As to the kind of experiment: Counterscreen for Glucocerebrosidase Inhibitors: qHTS Assay for Rice alpha-Glucosidase at pH 5.0 (AID 997).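 Note: 0% = full activity with enzyme and -100% = basal without enzyme.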 The method, boiled down: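 Rice alpha-glucosidase (4 nM final) with 400 uM 4-methylumbelliferyl-alpha-D-glucopyranoside in citrate buffer pH 5.0, 20 min at room temperature, stopped at pH 10; fluorescence 365/440 nm, compounds 0.7 nM–77 uM, AC50 from Hill fits.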

Assay [25] deals with Cytochrome P450 2C19 (Homo sapiens) (UniProt P33261). The assay is described as follows: qHTS Assay for Inhibitors and Substrates of Cytochrome P450 2C19 (AID 899). Note: potency is the fitted concentration of half-maximal effect; nearly all actives have a fitted effect of over 60% in size. The method, boiled down: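 5nM enzyme + 10uM Luciferin-H EGE (=KM), 50mM KPO4; cpd pin-transferred, 10 min 37C; NADPH regen, 60 min 37C; stopped w/ luciferin detection reagent, 20 min; luminescence. Normalized to 57uM ketoconazole (AC100).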

Sequence of Cytochrome P450 3A4 (Homo sapiens) (P08684 whole entry, looked up): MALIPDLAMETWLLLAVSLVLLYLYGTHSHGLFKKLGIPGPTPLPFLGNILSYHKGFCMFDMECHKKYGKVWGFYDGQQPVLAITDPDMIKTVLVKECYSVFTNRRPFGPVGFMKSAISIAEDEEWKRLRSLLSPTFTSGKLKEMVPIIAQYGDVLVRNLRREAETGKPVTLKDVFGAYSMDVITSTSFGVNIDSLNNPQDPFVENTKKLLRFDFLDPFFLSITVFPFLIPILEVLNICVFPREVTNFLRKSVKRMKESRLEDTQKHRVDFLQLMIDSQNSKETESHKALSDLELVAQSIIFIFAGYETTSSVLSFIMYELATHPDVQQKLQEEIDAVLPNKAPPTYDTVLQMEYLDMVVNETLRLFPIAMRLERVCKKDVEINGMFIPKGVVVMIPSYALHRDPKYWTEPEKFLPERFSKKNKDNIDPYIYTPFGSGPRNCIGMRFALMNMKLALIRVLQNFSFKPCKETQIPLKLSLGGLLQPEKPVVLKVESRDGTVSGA
Sequence of Ubiquitin carboxyl-terminal hydrolase 1 (Homo sapiens) (O94782 whole entry, looked up): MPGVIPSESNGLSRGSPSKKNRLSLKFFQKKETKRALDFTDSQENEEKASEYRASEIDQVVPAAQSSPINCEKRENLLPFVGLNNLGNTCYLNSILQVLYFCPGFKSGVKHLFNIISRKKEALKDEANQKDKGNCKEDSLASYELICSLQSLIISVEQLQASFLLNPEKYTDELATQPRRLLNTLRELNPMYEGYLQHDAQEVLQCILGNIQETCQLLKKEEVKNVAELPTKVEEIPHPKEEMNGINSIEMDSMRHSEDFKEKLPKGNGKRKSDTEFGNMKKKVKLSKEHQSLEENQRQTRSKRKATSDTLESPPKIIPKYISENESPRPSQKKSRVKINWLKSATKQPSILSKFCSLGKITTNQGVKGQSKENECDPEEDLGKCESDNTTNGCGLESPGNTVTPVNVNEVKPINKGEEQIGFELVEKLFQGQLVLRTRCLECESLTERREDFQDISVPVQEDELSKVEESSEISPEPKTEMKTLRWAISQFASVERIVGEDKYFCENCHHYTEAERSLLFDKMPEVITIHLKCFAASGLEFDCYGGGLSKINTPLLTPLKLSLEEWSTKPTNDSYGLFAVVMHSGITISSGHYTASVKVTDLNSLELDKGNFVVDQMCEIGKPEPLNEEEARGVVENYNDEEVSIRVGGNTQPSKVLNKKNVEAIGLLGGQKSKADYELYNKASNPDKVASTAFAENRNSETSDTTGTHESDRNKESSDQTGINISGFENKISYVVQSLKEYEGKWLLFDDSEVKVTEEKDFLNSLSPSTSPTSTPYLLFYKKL
Sequence of 3',5'-cyclic-AMP phosphodiesterase 4B (Homo sapiens) (Q07343 whole entry, looked up): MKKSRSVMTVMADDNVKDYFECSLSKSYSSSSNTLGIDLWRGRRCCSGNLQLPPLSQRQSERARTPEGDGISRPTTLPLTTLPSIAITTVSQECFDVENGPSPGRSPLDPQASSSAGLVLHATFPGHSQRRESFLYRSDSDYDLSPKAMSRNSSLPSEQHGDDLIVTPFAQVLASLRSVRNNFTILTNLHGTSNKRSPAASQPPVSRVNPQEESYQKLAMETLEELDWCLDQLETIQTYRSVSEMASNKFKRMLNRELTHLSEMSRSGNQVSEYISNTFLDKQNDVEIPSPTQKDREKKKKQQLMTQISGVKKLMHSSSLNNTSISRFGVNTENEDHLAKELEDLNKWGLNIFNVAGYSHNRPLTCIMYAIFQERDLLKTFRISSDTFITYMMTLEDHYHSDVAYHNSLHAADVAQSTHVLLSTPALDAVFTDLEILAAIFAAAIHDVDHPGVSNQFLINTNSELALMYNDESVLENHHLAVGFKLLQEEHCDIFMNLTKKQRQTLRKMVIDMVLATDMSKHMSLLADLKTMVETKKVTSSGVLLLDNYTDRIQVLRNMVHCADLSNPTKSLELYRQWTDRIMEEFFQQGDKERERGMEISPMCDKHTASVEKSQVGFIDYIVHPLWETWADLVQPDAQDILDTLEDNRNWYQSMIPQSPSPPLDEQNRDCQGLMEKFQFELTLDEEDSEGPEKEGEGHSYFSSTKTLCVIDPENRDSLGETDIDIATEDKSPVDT
Sequence of DNA dC->dU-editing enzyme APOBEC-3G (Homo sapiens) (Q9HC16 whole entry, looked up): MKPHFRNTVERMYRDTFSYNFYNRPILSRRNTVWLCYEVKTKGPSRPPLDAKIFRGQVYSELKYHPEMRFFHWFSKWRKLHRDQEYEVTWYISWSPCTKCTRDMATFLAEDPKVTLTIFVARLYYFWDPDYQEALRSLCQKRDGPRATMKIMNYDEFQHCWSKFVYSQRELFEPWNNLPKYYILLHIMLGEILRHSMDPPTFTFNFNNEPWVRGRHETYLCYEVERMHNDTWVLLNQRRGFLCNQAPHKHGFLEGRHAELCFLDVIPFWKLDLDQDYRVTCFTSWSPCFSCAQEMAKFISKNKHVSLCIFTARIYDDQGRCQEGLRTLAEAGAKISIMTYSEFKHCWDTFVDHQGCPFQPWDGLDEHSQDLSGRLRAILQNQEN
Sequence of Cytochrome P450 2D6 (Homo sapiens) (P10635 whole entry, looked up): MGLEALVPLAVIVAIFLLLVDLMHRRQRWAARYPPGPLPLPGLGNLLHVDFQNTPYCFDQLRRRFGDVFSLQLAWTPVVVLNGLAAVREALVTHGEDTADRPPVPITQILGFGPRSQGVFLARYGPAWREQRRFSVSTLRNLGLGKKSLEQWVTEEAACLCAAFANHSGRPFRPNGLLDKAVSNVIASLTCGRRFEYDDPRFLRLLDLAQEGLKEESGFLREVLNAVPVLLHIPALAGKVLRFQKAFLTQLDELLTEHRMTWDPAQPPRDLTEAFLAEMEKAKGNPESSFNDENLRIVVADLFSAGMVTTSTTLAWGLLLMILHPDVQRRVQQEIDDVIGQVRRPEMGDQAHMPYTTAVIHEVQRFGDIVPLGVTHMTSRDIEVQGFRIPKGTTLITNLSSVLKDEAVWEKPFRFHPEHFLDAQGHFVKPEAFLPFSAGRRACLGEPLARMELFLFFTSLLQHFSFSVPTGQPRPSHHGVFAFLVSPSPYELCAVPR
Sequence of Cytochrome P450 1A2 (Homo sapiens) (P05177 whole entry, looked up): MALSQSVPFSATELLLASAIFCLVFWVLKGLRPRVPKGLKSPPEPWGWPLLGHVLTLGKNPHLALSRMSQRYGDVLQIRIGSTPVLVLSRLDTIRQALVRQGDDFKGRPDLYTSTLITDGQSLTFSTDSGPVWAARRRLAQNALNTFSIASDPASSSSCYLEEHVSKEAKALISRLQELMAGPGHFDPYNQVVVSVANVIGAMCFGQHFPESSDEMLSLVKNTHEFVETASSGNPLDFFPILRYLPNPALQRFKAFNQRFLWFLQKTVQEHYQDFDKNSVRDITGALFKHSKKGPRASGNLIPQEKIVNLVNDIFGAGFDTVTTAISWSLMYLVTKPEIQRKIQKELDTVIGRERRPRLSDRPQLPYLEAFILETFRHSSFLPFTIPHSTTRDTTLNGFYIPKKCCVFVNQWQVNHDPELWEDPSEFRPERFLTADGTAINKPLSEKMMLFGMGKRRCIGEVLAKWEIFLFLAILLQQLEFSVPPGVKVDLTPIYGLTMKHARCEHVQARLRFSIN
Sequence of Glucocorticoid receptor (Homo sapiens) (P04150 whole entry, looked up): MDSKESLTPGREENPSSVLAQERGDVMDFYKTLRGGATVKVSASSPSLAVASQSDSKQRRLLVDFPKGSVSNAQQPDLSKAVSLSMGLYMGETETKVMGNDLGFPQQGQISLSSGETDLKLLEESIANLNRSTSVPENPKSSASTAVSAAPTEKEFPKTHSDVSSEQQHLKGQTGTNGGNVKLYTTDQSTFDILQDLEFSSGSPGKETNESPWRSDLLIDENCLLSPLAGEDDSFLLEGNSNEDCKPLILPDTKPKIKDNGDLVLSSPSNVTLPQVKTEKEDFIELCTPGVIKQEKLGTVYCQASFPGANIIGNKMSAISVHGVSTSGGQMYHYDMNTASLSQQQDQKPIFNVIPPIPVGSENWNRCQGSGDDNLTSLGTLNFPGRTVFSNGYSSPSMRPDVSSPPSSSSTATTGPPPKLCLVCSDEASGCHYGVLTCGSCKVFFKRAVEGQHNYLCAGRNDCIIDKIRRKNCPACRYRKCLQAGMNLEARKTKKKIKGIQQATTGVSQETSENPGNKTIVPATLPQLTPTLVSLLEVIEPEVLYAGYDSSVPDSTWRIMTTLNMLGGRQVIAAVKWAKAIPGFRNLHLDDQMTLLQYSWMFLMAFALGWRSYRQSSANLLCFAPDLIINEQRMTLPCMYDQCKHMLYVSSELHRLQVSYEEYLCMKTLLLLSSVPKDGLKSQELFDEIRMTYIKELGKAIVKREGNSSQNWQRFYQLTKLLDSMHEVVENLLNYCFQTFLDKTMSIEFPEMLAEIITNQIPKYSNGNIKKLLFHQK
Sequence of Pyruvate kinase (Leishmania mexicana) (Q27686 2-499 E452W): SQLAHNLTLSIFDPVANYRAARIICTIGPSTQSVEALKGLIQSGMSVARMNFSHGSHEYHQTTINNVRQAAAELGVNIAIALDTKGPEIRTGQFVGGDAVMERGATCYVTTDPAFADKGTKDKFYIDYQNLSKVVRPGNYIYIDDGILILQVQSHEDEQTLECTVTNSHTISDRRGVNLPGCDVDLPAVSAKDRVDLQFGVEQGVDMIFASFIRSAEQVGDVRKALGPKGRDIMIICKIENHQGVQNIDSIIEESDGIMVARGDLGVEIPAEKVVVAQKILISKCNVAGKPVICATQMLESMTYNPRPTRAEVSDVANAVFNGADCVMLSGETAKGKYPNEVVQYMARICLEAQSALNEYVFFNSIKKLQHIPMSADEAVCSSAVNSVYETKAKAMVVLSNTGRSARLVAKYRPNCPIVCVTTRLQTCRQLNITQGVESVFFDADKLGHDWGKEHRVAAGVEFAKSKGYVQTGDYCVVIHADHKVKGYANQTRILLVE

Consider `CC[C@]1(c2ncc[nH]2)Cc2ccccc2O1`, for which the Potency entry in assay [1], in assay [4], in assay [5], in assay [6], in [7] and in assay [8] was “inactive” in each case. The Potency entry in [9] was “inactive”. The results for the Potency in [2], in assay [3] and in [12] were over 46 µM, over 46 µM and 44.1 µM (active), respectively. The compound was called inactive in assay [10] and in assay [11].

`O=C(NCCCN1CCCCCC1)[C@@H](c1ccccc1)C1CCCCC1`: the Potency in assay [1] is 31.6 µM (active); in assay [2], over 46 µM; in assay [3], over 46 µM; in [13], 3.98 µM (active); in [15], 0.631 µM (active). Also, the Potency entry in [14], in assay [6], in [7] and in assay [8] was “inactive” each time.

Consider `COc1cccc(NC(=O)/C=C\c2ccc(Cl)cc2)c1`, for which the Potency in assay [1] was 1 µM (active); in assay [2], over 46 µM; in assay [3], over 46 µM; in assay [16] it was 10 µM (active); in assay [13], 12.6 µM (active). Also, the Potency entry in assay [5], in [14], in assay [15], in [7] and in [8] was “inactive” in each case.

For the compound `NS(=O)(=O)c1cc2c(cc1Cl)N[C@@H]([C@@H]1C[C@@H]3C=C[C@H]1C3)NS2(=O)=O`, the activity change, negative = inhibition is -0.109% in assay [17] and 4.22% in [18]. The Potency in assay [2] and in [3] was over 46 µM each time. In addition, the Potency result in [4], in assay [5], in assay [20], in assay [21], in [22] and in assay [7] was “inactive” each time. Besides, the Potency entry in [8] was “inactive”. The result in assay [19], in assay [23] and in assay [24] was inactive.

`OCCNCCCOc1cccc(Cl)c1Cl`: the Potency is 0.2 µM (active) in assay [1]; over 46 µM in assay [2]; over 46 µM in assay [3]; 0.158 µM (active) in assay [15]; 3.98 µM (active) in assay [25]. In addition, the Potency entry in assay [4], in assay [14], in [6], in assay [7] and in assay [8] was “inactive” throughout.
